The source of these data is PubChem BioAssay AID374 (University of Pittsburgh Molecular Library Screening Center, 2006).

Each structure is given as a SMILES string. About 100 (0.15%) of roughly 65,000 compounds were called active. The sample holds actives, similar compounds and a random draw of the others, so the mix is not that of the screen. A number with no mark means an inactive call.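 Rule for the calls: active = inhibition above about 50% (limit read from the data); inconclusive = inhibition over screen mean plus 3 SD, below that limit; inactive = the rest.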

What is called inhibition is the change of the read-out against control, counted positive when it falls.

This experiment deals with Dual specificity protein phosphatase 1 (Homo sapiens) (UniProt P28562). Nature of the experiment: blockers of human DUSP1 activity – biochemical, in vitro, primary screen (AID 374).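 Note: 0% = DMSO max control wells and 100% = wells with enzyme stopped by NaOH.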 As to conditions: recombinant MKP-1, OMFP hydrolysis fluorescence; active compounds read high;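 compounds tested at a single concentration somewhere between 10 and 100 µM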.
Dual specificity protein phosphatase 1 (Homo sapiens), sequence (P28562 whole entry, looked up): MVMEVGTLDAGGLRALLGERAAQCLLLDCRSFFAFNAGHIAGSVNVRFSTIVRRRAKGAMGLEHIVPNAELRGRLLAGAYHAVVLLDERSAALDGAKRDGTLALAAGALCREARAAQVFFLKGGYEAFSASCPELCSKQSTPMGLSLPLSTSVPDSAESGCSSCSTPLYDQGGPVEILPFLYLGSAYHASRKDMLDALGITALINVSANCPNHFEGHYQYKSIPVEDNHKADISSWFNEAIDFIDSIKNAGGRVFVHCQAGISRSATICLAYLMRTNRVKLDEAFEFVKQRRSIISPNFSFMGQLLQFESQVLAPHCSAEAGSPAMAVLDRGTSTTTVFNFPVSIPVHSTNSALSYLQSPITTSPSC
In the case of `CC1CCCCN1CC(=O)NCc1ccc2c(c1)OCO2` (stereo not drawn), the inhibition was 11.8%. On to `CCCCCCn1c(CN2CCCCC2)nc2c1c(=O)n(C)c(=O)n2C`, for which the inhibition is 3.15%. Consider `CCN(CC)S(=O)(=O)c1cccc(C(=O)Nc2cc(C)nn2-c2nc(C)cc(C)n2)c1`, for which the inhibition was -26.4%.

As for `O=C(Cn1nc(Cc2cccnc2)c2ccccc2c1=O)NCC1CCCO1` (stereo not drawn), the inhibition is -5.72%. As for `O=C(CSc1nnc(-c2ccco2)n1-c1ccccc1)NCCc1ccccc1`, the figure is -9.86%. `COc1ccc(F)cc1S(=O)(=O)Nc1ccc2c(c1)OCO2`: the inhibition was 12.4%. For `CCCCOC(=O)c1[nH]c(C)c(C(=O)OC)c1C`, the inhibition is -26.1%. With `CC(=O)N1CCN(c2cccc(C)c2C)CC1` the figure was 9.16%; with `CC(=O)N(CN1C(=O)C2CC=CCC2C1=O)c1cccc(Cl)c1` (stereo not drawn), 4.23%. Turning to `O=C(NCc1ccco1)c1cc(-c2cccnc2)nc2ccc(Cl)cc12`, the inhibition was 18.9%. As for `COc1ccccc1Nc1nc(N)nc(CN(C)C2CCCCC2)n1`, the figure is -2.91%. As for `COc1ccc(S(=O)(=O)N2CCCC(C(=O)Nc3ccc(NC(=O)c4ccccn4)cc3)C2)cc1` (stereo not drawn), the inhibition was 32.2%. In the case of `CCC(C(=O)Nc1ncccn1)(C(F)(F)F)C(F)(F)F`, the inhibition is -11.8%. In the case of `O=C(Nc1cccnc1)c1noc2c1CCCCC2`, the inhibition is -9.22%.

Take `COc1ccc(-n2ncc3c(N4CCc5ccccc54)ncnc32)cc1`: the inhibition is -0.04%. With `COC(=O)C1=C(C)NC2=C(C(=O)c3ccccc32)C1c1ccc(-c2ccc(C(=O)O)cc2)o1` (stereo not drawn) the figure was 56% (active). With `Cc1cc(C(=O)OCC(=O)NCc2ccco2)c(C)n1-c1ccccc1` the figure was 8.87%; with `COc1ccccc1NC(=O)C1=C(C)NC2=C(C(=O)CCC2)C1c1ccc(C)o1` (stereo not drawn), 11.7%; with `CCOc1cccc(NC(=O)C2CCCN(S(=O)(=O)c3ccc(OC)cc3)C2)c1` (stereo not drawn), -15.6%. `COc1ccc(-n2c(SCC(=O)NCc3cccs3)nnc2-c2ccoc2C)cc1`: the inhibition is -10%. As for `Cc1nnc(NC(=O)CSc2nccn2-c2cccc(C)c2C)s1`, the figure is -0.12%; as for `COc1ccc(NC(=O)C2CCCN(S(=O)(=O)c3cccc4cccnc34)C2)cc1OC` (stereo not drawn), 6.18%. With `CCCc1nc(-c2ccccc2O)n(-c2ccccc2)n1` the figure was -14.3%; with `c1csc(CN2CCN(Cc3cccs3)C2c2cccs2)c1`, -1.36%; with `CCOC(=O)N1CCN(CC(=O)c2c(C)[nH]c3ccccc23)CC1`, 1.62%. As for `COC(=O)C(C)n1cnc2c(nnn2-c2cccc(Cl)c2)c1=O` (stereo not drawn), the figure is -3.96%. In the case of `Cn1c(CNC(=O)C(C)(C)C)nc2ccccc21`, the inhibition is 4.69%. As for `COC(=O)C1C(=O)CC(C)(O)C(C(=O)OC)C1c1ccc2c(c1)OCO2` (stereo not drawn), the figure is 4.11%. For the compound `CCCNc1ncnc2sc(C)c(C)c12`, the inhibition was 6.02%. Turning to `Cc1cccc(N2CCN(C(=O)c3cc4c(=O)[nH]c5ccccc5c4n3C)CC2)c1C`, the inhibition is 50.9% (active). With `CCOC(=O)CN1C(=O)C(O)(CC(=O)c2ccccn2)c2ccccc21` (stereo not drawn) the figure was -1.14%. As to `Cc1cccc(N2CCN(C(c3ccccc3)c3nnnn3CC3CCCO3)CC2)c1C` (stereo not drawn), the inhibition is 20.8%. With `Cc1cccc(N2C(=O)SC(N(CC(=O)O)c3cccc(C)c3)C2=O)c1` (stereo not drawn) the figure was 11.8%; with `COc1cccc(CN2C(=O)CCC2(C)C(=O)NC2CCCCCC2)c1` (stereo not drawn), 10.3%.

As for `S=C1SCN(CCN2CCOCC2)CN1Cc1ccccc1`, the inhibition was 22.5%. On to `Cc1ccc(CNC(=O)C2CCCN(S(C)(=O)=O)C2)cc1` (stereo not drawn), for which the inhibition is 4.5%. For the compound `CCOc1ccc(NC(=O)Nc2ccc(N(C)C(C)=O)cc2)cc1`, the inhibition is 6.8%. On to `COc1cccc(-n2c(Cc3cc(=O)[nH]c(=O)[nH]3)nnc2SCC(=O)Nc2ccccc2)c1`, for which the inhibition is 6.14%. With `COc1cccc(C2/C(=C(/O)c3ccc(F)cc3)C(=O)C(=O)N2CCN(C)C)c1` (stereo not drawn) the figure was 3.73%. Take `CCOCCCNC(=O)c1c[nH]c2cc(C)ccc2c1=O`: the inhibition is 7.4%. In the case of `CC1Cn2c(nnc2-c2cccs2)S1` (stereo not drawn), the inhibition is -6.93%. For the compound `Cc1nc2nc3c(cn2n1)C(=O)CC(c1ccccc1)C3` (stereo not drawn), the inhibition was -8.11%. With `O=C(Cn1nnc2ccccc2c1=O)Nc1cc(C(F)(F)F)ccc1N1CCOCC1` the figure was 36.2%; with `CCCCNC(=O)CSc1nnc(-c2ccco2)n1C`, 93.8% (active); with `CCOC(=O)C1=C(CC)Nc2ccccc2N=C1NC(=O)c1cccc(S(=O)(=O)N2CCCC2)c1`, 17.2%. As for `Cc1nc2sc(C(c3ccco3)N3CCC4(CC3)OCCO4)c(O)n2n1` (stereo not drawn), the figure is 4.37%. With `O=c1cc(CO)oc(CN2CCC(Cc3ccccc3)CC2)c1O` the figure was 8.32%; with `Cn1cc(S(=O)(=O)N2CCC(Cc3ccccc3)CC2)c(=O)n(C)c1=O`, 13.6%; with `CN(C)CCCn1c(N)c(C#N)c2nc(C#N)c(C#N)nc21`, 2.01%.

Turning to `Fc1ccc(OCc2nn3c(Cn4nnc5ccccc54)nnc3s2)cc1`, the inhibition was 17.2%. With `Cc1ccc2c(NC(=O)C3CC3)cccc2n1` the figure was 3.59%; with `O=C(Nc1ccc(S(=O)(=O)N2CCCCC2)cc1)c1cnccn1`, -0.35%. Consider `Cc1ccc(Nc2nc(CSc3nnnn3-c3ccccc3)cc(=O)[nH]2)cc1`, for which the inhibition was 53.9% (active). As for `CCCCOc1ccc(C(=O)NCc2ccco2)cc1`, the figure is -0.67%. Turning to `CC(C)(C)n1c(=O)[nH]c2c(c1=O)CCC2`, the inhibition is 21.8%. As to `COc1cccc(N2C(=O)C3CCCN3C2c2ccc(F)cc2)c1` (stereo not drawn), the inhibition was 7.6%. Regarding `Cc1nc(-c2ccc(NC(=O)c3cccs3)cc2)cs1`, the inhibition is -3.52%.

For `COC(=O)c1ccc(NC(=O)CSc2nnc(-c3ccncc3)n2C)cc1`, the inhibition is -30.5%.
